# Screens as filed in PubChem BioAssay.
# Hits are enriched below; roughly 4.5% of the tested compounds scored in any of these assays.
# Rce1 inhib = yeast Rce1p protease inhibitors, primary screen, biochemical, fluorescence, cell-free homogeneous; calls only; yeast membranes, quenched prenylated peptide cleavage fluorescence; AID 2563, 2010; 290,000 tested, 0.27% active; CAAX prenyl protease 2 (Saccharomyces cerevisiae (strain ATCC 204508 / S288c)), Q03530;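 active = fall in fluorescence gain of 50% or more versus controls, with final raw signal at or below 3038400; inconclusive = same 50% fall but final raw signal above 3038400; inactive = fall in fluorescence gain under 50%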;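 also: plate controls were neutral control wells for no effect and wells lacking membranes for full effect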
# GRK2 inh = compounds blocking aptamer binding on GRK2 – biochemical, human GRK2, bead flow cytometry, HTS, primary screen | Beta-adrenergic receptor kinase 1 (Homo sapiens), P25098 | FAM-aptamer displacement from GRK2 | inhibition of aptamer binding, % at 10 µM | 330,000 tested, 0.59% active | AID 488847, 2010;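 active = inhibition of aptamer binding above 40%, roughly 3 SD of noise, on plates passing a quality check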;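 also: median bead fluorescence of bound FAM aptamer so fluorescent compounds give negative values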
# Target sequence (P25098 whole entry, looked up): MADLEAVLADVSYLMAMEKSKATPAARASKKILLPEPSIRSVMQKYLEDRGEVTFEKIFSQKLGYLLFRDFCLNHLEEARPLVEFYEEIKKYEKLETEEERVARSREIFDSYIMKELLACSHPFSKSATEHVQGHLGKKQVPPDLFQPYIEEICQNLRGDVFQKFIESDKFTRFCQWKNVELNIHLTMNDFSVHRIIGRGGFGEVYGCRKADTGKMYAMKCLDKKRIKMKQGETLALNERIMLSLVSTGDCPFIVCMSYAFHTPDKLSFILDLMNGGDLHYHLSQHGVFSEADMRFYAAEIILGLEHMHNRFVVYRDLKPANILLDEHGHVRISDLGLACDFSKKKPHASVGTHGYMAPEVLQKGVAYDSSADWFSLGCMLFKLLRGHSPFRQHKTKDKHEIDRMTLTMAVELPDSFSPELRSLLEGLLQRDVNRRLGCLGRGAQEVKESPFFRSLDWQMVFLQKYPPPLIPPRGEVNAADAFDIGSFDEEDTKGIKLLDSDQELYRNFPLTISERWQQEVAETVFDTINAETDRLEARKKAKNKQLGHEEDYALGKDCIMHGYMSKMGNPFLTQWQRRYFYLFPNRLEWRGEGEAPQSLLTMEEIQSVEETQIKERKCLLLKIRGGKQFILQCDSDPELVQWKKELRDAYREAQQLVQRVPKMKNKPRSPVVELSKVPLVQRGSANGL
# HDAC3 inhib = HDAC3 deacetylase inhibitors, primary screen, biochemical, fluorescence, cell-free homogeneous; Histone deacetylase 3 (Homo sapiens), O15379; recombinant HDAC3, fluorogenic peptide/trypsin coupled; inhibition, % at 8.3 µM; 320,000 tested, 0.15% active; in the data active = inhibition above about 26%, passing the limit was not always enough; inconclusive = no clear call, values can overlap the other calls
# Efflux pump inh = inhibitors of Candida efflux pumps in yeast, primary screen, S. cerevisiae, Nile Red, multiplex; S. cerevisiae Candida pump triplex; inhibition, % at 10 µM; 330,000 tested, 0.44% active; AID 485275, 2010;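 active = plate passing quality check with inhibition over a set limit, or well fluorescence over plate mean plus 4 SD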;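 also: Nile Red retained in pooled yeast measured as flow cytometry median fluorescence; 0% = buffer negative control and 100% = Enniatin B positive control; higher means more Nile Red kept so more efflux inhibition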
# Rtt109 HAT inh = inhibitors of C. albicans Rtt109/Vps75 HAT, primary screen, biochemical, ThioGlo CoA-SH fluorescence, plate reader; Histone acetyltransferase RTT109 (Candida albicans (strain SC5314 / ATCC MYA-2876)), …; purified Rtt109/Vps75, 4 h; inhibition, % at 34.9 µM; 330,000 tested, 0.16% active; AID 540336, 2011;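 active = inhibition of at least 50% in every replicate; inconclusive = best replicate reaches 50% inhibition but some replicates fall short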
# ALR H2O2 inh = inhibitors of human ALR sulfhydryl oxidase, primary screen, biochemical, H2O2 detection, HRP-luminol luminescence, single point. FAD-linked sulfhydryl oxidase ALR (Homo sapiens), P55789. purified ALR, DTT oxidation. inhibition, % (no concentration beside the values). 290,000 tested, 3.8% active. AID 485317, 2010;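 active = mean replicate inhibition above about 79%, with every replicate also reaching it, limit read from the data; inconclusive = only one of the two criteria met; inactive = mean below limit and not every replicate reaching it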
# Starred values were filed as active, the others as inactive; i = inactive; ? = inconclusive; / = no result given; + = active, no number.
SMILES,Rce1 inhib,GRK2 inh,HDAC3 inhib,Efflux pump inh,Rtt109 HAT inh,ALR H2O2 inh
CC(=O)c1cccc(-n2c(CCC(=O)O)ccc2-c2cccs2)c1,i,0,4,0,-6,89*
CN(CCOc1ccc(Br)cc1)C(=O)CNC(=O)c1ccc2ccccc2c1,/,0,0,0,5,-6
Cc1ccc(S(=O)(=O)NCc2n[nH]c(=S)n2C)cc1,/,2,6,0,-1,67
CCOC(=O)C1CCN(S(=O)(=O)c2cccc(-c3cn4cc(C)ccc4n3)c2)CC1,i,0,3,0,8,-4
CCc1cc(=O)oc2c3c(cc(OCC(=O)NCCCC(=O)O)c12)OC(C)(C)CC3,+,0,-104,0,9,-6
CN1c2ccccc2-c2nc3ccccc3n2C1c1ccncc1 (stereo not drawn),+,0,-16,0,-3,4
COc1ccccc1NC(=O)CSc1nncs1,/,4,2,0,-7,-4
COC(=O)c1cc(NC2c3ccccc3C(=O)N2Cc2ccco2)cc(C(=O)OC)c1 (stereo not drawn),/,4,/,0,-5,3
COc1ccc(N2C(=S)NC3N2C(=S)NC3(C)c2ccccc2)cc1 (stereo not drawn),i,1,-1,0,-6,98*
Cc1ccc(NC(NC(=O)c2ccccc2[N+](=O)[O-])C(Cl)(Cl)Cl)cc1 (stereo not drawn),i,5,0,0,-1,99*
c1ccc(N2CCN(c3ccccc3)C2c2cccs2)cc1,/,2,3,0,-3,99*
COc1ccc(-c2nc3ncccc3o2)cc1NC(=O)c1ccco1,+,3,-2,0,-3,/
COc1ccc(NC(=O)CSc2ccc3nnc(CCNC(=O)c4ccccc4)n3n2)cc1OC,i,0,2,0,-4,-16
CC(Sc1c[nH]c2ccccc12)C(=O)O (stereo not drawn),i,1,-9,0,-6,66
O=C(Nc1ccc(N2CCOCC2)cc1)c1cnsn1,i,/,/,/,-2,/
CC(/C=C/c1ccc(N(C)C)cc1)=N\N=C(/N)SC1CC(=O)N(c2ccc(C(=O)O)cc2)C1=O (stereo not drawn),i,38,5,0,-3,100*
CCC(C)Nc1ccc(NC(C)CC)cc1 (stereo not drawn),/,5,-2,0,6,99*
CCn1ncc(-c2cc(C(=O)O)no2)c1C,i,3,47*,0,-2,58
Cc1c2cc(O)c(=O)cc-2oc2cc(O)c(O)cc12,i,27,-1,1.0*,-6,93*
O=C(Nc1cccc(NC(=O)c2ccco2)c1)c1cccc(Br)c1,i,3,4,0,20,/
COc1cc(/C=N/NC(=O)CCN2CCN(c3ccccc3)CC2)cc(OC)c1OC,i,0,1,0,-17,93*
c1ccc(-n2cnnc2SCc2cn3cccnc3n2)cc1,+,0,-46,0,-7,-13
CC[n+]1ccccc1/C=C1\Sc2ccc(C)cc2N1C,i,2,8,0,-1,?
CCN1C(=O)/C(=C2/Sc3ccccc3N2CC)S/C1=N\c1ncn[nH]1,i,2,-4,0,3,98*
COc1ccc(N2CCN(c3ncnc4scc(-c5ccc(C)cc5)c34)CC2)cc1,/,0,-3,0,52*,20
Cc1cccnc1NC(=O)Nc1cccc(Cl)c1,i,15,3,0,-1,-1
Cc1cc(NC(=O)CSc2nc(-c3ccccc3)c(C#N)c(=O)[nH]2)no1,i,0,/,0,1,/
C[C@H](NC(=O)c1[nH]cnc1C(=O)Nc1ccc(Cl)cc1)c1ccccc1,/,0,1,0,8,-14
COc1ccc(NC(NC(=O)c2cccnc2)C(Cl)(Cl)Cl)cc1 (stereo not drawn),i,0,-2,1,/,99*
